ELG1 repair inh – blocks ELG1-dependent DNA repair in HEK293T cells; HEK293T ELG1-luciferase reporter, luminescence, 16 h; DNA damage induced by 5-fluorouridine; Potency, µM (top dose mostly 46.1 µM), without a hit: top-dose activity change, negative = inhibition, most hits filed as inhibitors; hit rate 2.3% among 330,000; AID 504467; note: nearly all actives have a fitted effect of over 55% in size
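Cells (2,000 per well) received 5-fluorouridine plus test compound or DMSO and were incubated 16 hr at 37 °C, 5% CO2. Luciferase activity was read by luminescence 30 min after ONE-Glo addition; signal suppression marked inhibition of damage-induced ELG1 function.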
RORgamma inh – ROR gamma (mouse) transcription inhibition; P51450; Drosophila S2 Gal4-RORgamma UAS-luciferase reporter, 20 h; Potency, µM (titrated, usually from 53.6 µM), for inactives: at the top dose activity change, negative = inhibition, most hits filed as inhibitors; hit rate 5.4% among 310,000; AID 2551; note: nearly all actives have a fitted effect of over 60% in size
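Compounds are pin-transferred onto Drosophila Schneider cells expressing a copper-inducible Gal4–ROR gamma transactivation domain fusion. After 1 hr, copper sulfate is added to 700 uM final; luciferase is read 20 hr later.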
TDP1 cell CPT – DT40-hTDP1 cell growth loss with CPT; chicken DT40 Tdp1-/-;hTDP1 cells + 20 nM CPT, ATP luminescence, 48 h; AID 686979; Potency, µM (doses to about 46.2 µM), inactives show top-dose activity change, negative = growth inhibition, most hits filed as inhibitors; hit rate 12% among 420,000; note: nearly all actives have a fitted effect of over 55% in size
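Chicken DT40 Tdp1-/- cells stably complemented with human TDP1 were seeded at 400 cells/well in medium containing 20 nM camptothecin, exposed to pin-transferred compounds, and grown at 37 °C for at least 48 hr. Viability was read as ATP luminescence.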
VP16 counter – Gal4-VP16 reporter inhibition counter-screen; Potency, µM (titrated, usually from 53.6 µM), without a hit: top-dose activity, negative = inhibition, actives largely listed as inhibitors; AID 2546; Drosophila S2 Gal4-VP16 UAS-luciferase, luminescence, 20 h; hit rate 3.5% among 310,000;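 note: Gal4-VP16 expression switched on by copper sulfate through the metallothionein promoter; nearly all actives have a fitted effect of over 50% in size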
ALOX12 inh – ALOX12 (human) lipoxygenase inhibition; Potency, µM (series often up to 108 µM), inactives show at the top dose activity change, negative = inhibition, most hits filed as inhibitors; P18054; purified 12hLO, xylenol orange hydroperoxide absorbance; hit rate 1.1% among 580,000; AID 1671190
Target sequence (P18054 whole entry, looked up): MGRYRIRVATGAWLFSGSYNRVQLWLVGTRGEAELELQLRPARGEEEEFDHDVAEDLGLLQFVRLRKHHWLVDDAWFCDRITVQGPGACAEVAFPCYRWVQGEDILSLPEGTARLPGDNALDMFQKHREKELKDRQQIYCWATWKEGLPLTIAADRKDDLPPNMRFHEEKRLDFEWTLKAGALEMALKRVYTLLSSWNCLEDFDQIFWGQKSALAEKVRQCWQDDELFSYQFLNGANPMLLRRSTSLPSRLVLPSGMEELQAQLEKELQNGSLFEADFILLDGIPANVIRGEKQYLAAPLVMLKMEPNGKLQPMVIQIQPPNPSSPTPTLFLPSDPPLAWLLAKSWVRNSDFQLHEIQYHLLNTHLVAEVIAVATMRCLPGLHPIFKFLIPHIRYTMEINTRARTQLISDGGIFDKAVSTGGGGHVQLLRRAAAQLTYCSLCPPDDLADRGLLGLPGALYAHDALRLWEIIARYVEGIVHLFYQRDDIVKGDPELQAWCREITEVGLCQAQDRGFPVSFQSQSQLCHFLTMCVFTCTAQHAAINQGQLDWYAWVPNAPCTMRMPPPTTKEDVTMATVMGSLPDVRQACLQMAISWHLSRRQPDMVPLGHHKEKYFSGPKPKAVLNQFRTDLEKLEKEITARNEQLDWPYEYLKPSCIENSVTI
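Purified human 12hLO (150 nM final) in 25 mM Hepes, 0.01% Triton X-100, pH 7.0 was preincubated 15 min at room temperature with compound. Then 40 uM arachidonic acid was added, 30 min. Hydroperoxide was read by Fe-XO absorbance ratio 573/405 nm.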
DT40 TDP1 no CPT – qHTS for Inhibitors of human tyrosyl-DNA phosphodiesterase 1 (TDP1): qHTS in cells in absence of CPT. DT40 Tdp1-/- hTDP1 cells, no CPT, ATP luminescence, 48 h. Potency, µM (top dose mostly 46.2 µM), for inactives: top-dose activity change, negative = growth inhibition, usual class: inhibitors. hit rate 15% among 420,000. AID 686978, 2013; note: nearly all actives have a fitted effect of over 55% in size
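Growth kinetics read by CellTiter-Glo luminescence after ≥48 hr at 37 °C. Cells: DT40 Tdp1-/- stably carrying human TDP1, 400 per well, compound exposure in the absence of CPT (DMSO vehicle).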
* = called active by the depositor; ? = inconclusive; . = no result shown; [ ] = another dose, or the depositor's remark. Only some compounds are listed: those with a hit (about 15% of all), similar ones and a draw of the others. Calls come from the whole dose curve; as a rule, active = well fitted curve in the direction sought with a large enough effect; inconclusive = small, poorly fitted or top-dose-only effect, or another doubt; inactive = no such curve, though single readings can be large; an effect the other way counts as inactive or inconclusive. % is set by controls: 0 for no effect and ±100 for the full control effect; potency is the fitted concentration of half-maximal effect.

SMILES	ELG1 repair inh	RORgamma inh	TDP1 cell CPT	VP16 counter	ALOX12 inh	DT40 TDP1 no CPT
NC(=S)NN=C(c1ccc(F)cc1)C1CC1	.	.	21µM*	.	-11%	?
c1ccc(CCn2cnc3ccccc32)cc1	?	13µM*	-25%	?	2%	?
Cc1ccc(CNc2nc(CN3CCSCC3)nc3ccccc23)o1	.	.	1%[9.04 µM]	.	?	?
Cc1ccc(S(=O)(=O)c2nc(Nc3ccccc3N3CCOCC3)sc2Cl)cc1	6%	-1%	?	-6%	?	?
Nc1cccn2c(-c3ccc(Cl)c(Cl)c3)cnc12	?	35%	?	4%	?	?
Cc1ccc(NC(=O)c2ccc3c(c2)NC(=O)c2ccccc2S3)c(Cl)c1	.	.	3.7µM*	.	?	3.3µM*
Cc1cc(OC(=O)c2ccc(CSc3ccc(Cl)cc3)cc2)ccc1C(C)C	.	.	.	.	-19%	.
O=C(NCc1ccc(F)cc1)C1CCN(S(=O)(=O)c2ccc(N3CCCC3=O)cc2)CC1	.	.	?	.	-3%	16µM*
CC1=C(C(=O)Nc2ccccc2)C(c2ccccn2)n2nc(SCc3ccccc3)nc2N1 (centres undefined)	.	.	5.2µM*	.	-28%	?
CC(C)(C)OC(=O)N1CCC(c2c(C(=O)NC3CCN(Cc4ccccc4)CC3)cnn2-c2ccc(F)cc2F)CC1	.	.	12µM*	.	?	8.2µM*
COCCn1c(=NC(=O)CCS(=O)(=O)c2ccccc2)sc2ccccc21	.	.	21µM*	.	1%	16µM*
CC(C)(C)[C@@H]1COC(=O)[C@H](Cc2ccc(F)cc2)C/C=C\C[C@@H](CC(=O)N(CCO)Cc2ccccc2)C(=O)N1	-23%	.	16µM*	.	-4%	21µM*
O=C(NCCNC1CCCCC1)c1ccco1	7%	0%	1%	-4%	?	-13%
O=C(NCCCNC(=O)C1CCCC1)C1CCCC1	.	.	.	.	-7%	.
Cc1ccc(C)c(S(=O)(=O)N2CCN(C(=O)CCNS(=O)(=O)c3ccc(C)c(C)c3)CC2)c1	?	.	?	.	-1%	18µM*
COc1ccc(-c2nc(SC(CC(=O)NCc3ccco3)c3ccc(C)cc3)n[nH]2)cc1 (centres undefined)	.	.	.	.	-22%	.
COc1ccc(Cl)cc1Cn1c(C)c(C(=O)NCc2ccc3c(c2)OCCO3)sc1=O	.	.	?	.	2%	18µM*
O=C(Nc1ccncc1)c1cc(S(=O)(=O)N2CCCCC2)ccc1Cl	-30%	.	9.2µM*	.	-2%	?
COc1cccc(-c2noc(-c3ccc(Br)cc3)n2)c1	.	.	.	.	-4%	.
C=CCn1c(C)cc(C(=O)CN2C(=O)NC3(CCCc4ccccc43)C2=O)c1C (centres undefined)	?	26%	?	-4%	1%	?
O=C(Cn1c(=O)n(Cc2nc(-c3ccccc3)no2)c(=O)c2cc3c(cc21)OCO3)Nc1cccc(C(F)(F)F)c1	.	.	13µM*	.	-1%	9.2µM*
CCOc1ccccc1Nc1sc(C(=O)c2ccc(Cl)cc2)c(N)c1S(=O)(=O)c1ccccc1	.	.	-30%	.	-12%	?
Cc1[nH]c(=O)[nH]c(=O)c1S(=O)(=O)Nc1ccccc1Cl	.	.	.	.	25%	.
O=C(COc1ccc(Cl)cc1)Nc1ccc(N2CCN(C(=O)c3ccco3)CC2)cc1	-29%	?	10µM*	-29%	1%[57.4 µM]	13µM*
O=C(c1ccc2c(c1)OCO2)N1CCN2C(=O)N(Cc3ccc(F)cc3)C[C@H]2C1	.	.	.	.	28%[176 µM]	.
O=C1CCN(C(=O)c2ccccc2)CCCC(C(=O)Nc2ccccc2CCc2ccncc2)CCN1 (centres undefined)	.	.	.	.	-5%	.
Cc1ccc(OCC(=O)NCc2ccc(Cn3cccn3)cc2)c(C)c1	.	.	.	.	-30%	.

Compound activity from PubChem.
